This passage reports composite z-score, composite Z-score and z-score results from PubChem BioAssay.

One experiment deals with Albumin (Bos taurus) (UniProt P02769). As to the kind of experiment: compounds binding labelled BSA control protein – biochemical, small-molecule microarray, Alexa647 label, 635/667 nm fluorescence, artefact control for SMM control protein annotation, profiling panel (AID 1118).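 Further: score merges 667 nm emission intensity and signal-to-noise per printed compound spot.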 As to conditions: BSA-A647 binding, fluorescence 635 nm, higher = more signal.
Albumin (Bos taurus), sequence (P02769 whole entry, looked up): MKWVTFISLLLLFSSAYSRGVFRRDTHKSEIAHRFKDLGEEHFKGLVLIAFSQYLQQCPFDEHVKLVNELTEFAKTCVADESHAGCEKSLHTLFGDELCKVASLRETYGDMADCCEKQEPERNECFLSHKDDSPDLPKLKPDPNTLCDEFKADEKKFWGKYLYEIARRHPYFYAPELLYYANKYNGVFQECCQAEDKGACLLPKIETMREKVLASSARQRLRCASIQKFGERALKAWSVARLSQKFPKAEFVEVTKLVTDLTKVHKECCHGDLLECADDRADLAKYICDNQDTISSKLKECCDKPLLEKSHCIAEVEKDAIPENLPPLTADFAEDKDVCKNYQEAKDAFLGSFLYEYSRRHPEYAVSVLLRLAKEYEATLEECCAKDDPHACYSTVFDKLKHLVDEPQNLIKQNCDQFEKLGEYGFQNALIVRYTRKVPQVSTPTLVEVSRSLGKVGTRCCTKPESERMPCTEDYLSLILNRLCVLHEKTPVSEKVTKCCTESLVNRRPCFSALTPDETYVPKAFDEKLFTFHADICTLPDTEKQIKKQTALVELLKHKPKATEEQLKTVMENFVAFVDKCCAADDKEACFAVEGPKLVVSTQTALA
Experiment [1] is described as follows: probe aXIP binding to arrayed compounds – biochemical, NeuroSMM set, 635/667 nm fluorescence, primary screen (AID 1119).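 Further: probe is the protein aXip251-270 applied at 1 µg/mL to compound-printed slides; binding of probe to printed compounds measured as 667 nm fluorescence plus signal to noise.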 The following applies: small-molecule microarray, higher = more signal, called active from +8 up or from −8 down.
Experiment [2] in a line: probe aNOTCH3 binding on compound microarray – biochemical, small-molecule microarray, 635/667 nm fluorescence, primary screen (AID 1120).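 Further: probe is a biotin-tagged antibody raised against NOTCH3 rather than NOTCH3 protein; score merges spot fluorescence near 667 nm with spot signal to noise.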 The following applies: higher = more signal.
A short description of experiment [3]: probe aNOTCH2 binding on compound microarray – biochemical, small-molecule microarray, 635/667 nm fluorescence, primary screen (AID 1121).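 Further: score merges feature fluorescence read at 667 nm with its signal to noise.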 The following applies: higher = more signal.
Experiment [4] addresses Carbonic anhydrase 2 (Homo sapiens) (UniProt P00918). As to the kind of experiment: compounds binding carbonic anhydrase 2 – biochemical, small-molecule microarray, Alexa647-labelled CAII, profiling panel (AID 1122). The following applies: CAII-A647 binding fluorescence, higher = more signal.
The nature of experiment [5]: COS7 lysate on small-molecule microarray, probe aHis, 635 nm (AID 1123).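 Further: z-score combines 667nm fluorescence intensity with signal-to-noise per printed compound spot.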 The following applies: COS7 cell lysate, fluorescence, higher = more signal.
A short description of experiment [6]: probe aLAP1 signal on lysate-treated microarray – cell lysate, small-molecule microarray, COS7 lysate, primary screen (AID 1124).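 Further: lysate comes from COS7 cells expressing LAP1 and is applied at 0.3 µg/mL; score merges spot fluorescence near 667 nm with signal-to-noise over triplicate slides.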 The following applies: probe aLAP1, fluorescence, higher = more signal.
The next experiment deals with Sam68 (KHDRBS1). As to the kind of experiment: compounds binding KHDRBS1 protein – biochemical, small-molecule microarray, 635 nm fluorescence, primary screen (AID 1125).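 Further: score merges 667 nm channel intensity with signal to noise over triplicate slides.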 As to conditions: higher = more signal.
Experiment [7] has as its system Chordin-like protein 2 (CHRDL2). The experiment in a line: compounds binding chordin-like 2 – biochemical, small-molecule microarray, 635 nm fluorescence, primary screen (AID 1126).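 Further: printed compound slides probed with Chrdl2 protein at 4 µg/mL for 1 h at 4 C; score merges 667 nm emission intensity with signal to noise over three replicate slides.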 The following applies: fluorescence 635 nm, higher = more signal.
For experiment [8], the target named is Concanavalin-A (Canavalia ensiformis) (UniProt P02866). The experiment in a line: compounds binding concanavalin A lectin – biochemical, small-molecule microarray, Alexa647 label, 635 nm, artefact control for SMM control protein annotation, primary screen (AID 1127).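 Further: z combines 667 nm emission intensity with signal-to-noise across three replicate slides.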 The following applies: ConA-A647 binding fluorescence, higher = more signal.
Concanavalin-A (Canavalia ensiformis), sequence (P02866 whole entry, looked up): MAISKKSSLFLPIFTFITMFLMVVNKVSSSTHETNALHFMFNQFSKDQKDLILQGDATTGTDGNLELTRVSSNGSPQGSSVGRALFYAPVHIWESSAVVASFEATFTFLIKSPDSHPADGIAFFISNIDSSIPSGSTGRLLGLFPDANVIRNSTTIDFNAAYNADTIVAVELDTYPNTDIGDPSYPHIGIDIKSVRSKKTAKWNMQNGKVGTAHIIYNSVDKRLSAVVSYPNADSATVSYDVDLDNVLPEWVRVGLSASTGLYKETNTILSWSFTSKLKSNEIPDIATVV
A short description of experiment [9]: compounds binding Alexa647 anti-His antibody – biochemical, small-molecule microarray, 635 nm fluorescence, artefact control for SMM control protein annotation, primary screen (AID 1128).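 Further: score merges feature fluorescence with signal-to-noise for each printed compound spot.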 The following applies: higher = more signal.
For experiment [10], the system named is Human papillomavirus type 1a E7 protein (residues 1-88). As to the kind of experiment: HPV1a E7 small-molecule binders, primary screen, biochemical, small-molecule microarray, residues 1-88, 635 nm (AID 1129). The following applies: small-molecule microarray binding, fluorescence 635 nm; higher = more signal.
The target of experiment [11] is Focal adhesion kinase 1 (Homo sapiens) (UniProt Q05397). As to the kind of experiment: PTK2 protein binding on printed compound slides – biochemical, small-molecule microarray, 635/667 nm fluorescence, BSA, DTT, primary screen (AID 1130).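 Further: composite of spot emission at 667 nm and signal to noise over triplicate slides.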 The following applies: 635 nm fluorescence, higher = more signal.
Focal adhesion kinase 1 (Homo sapiens), sequence (Q05397 whole entry, looked up): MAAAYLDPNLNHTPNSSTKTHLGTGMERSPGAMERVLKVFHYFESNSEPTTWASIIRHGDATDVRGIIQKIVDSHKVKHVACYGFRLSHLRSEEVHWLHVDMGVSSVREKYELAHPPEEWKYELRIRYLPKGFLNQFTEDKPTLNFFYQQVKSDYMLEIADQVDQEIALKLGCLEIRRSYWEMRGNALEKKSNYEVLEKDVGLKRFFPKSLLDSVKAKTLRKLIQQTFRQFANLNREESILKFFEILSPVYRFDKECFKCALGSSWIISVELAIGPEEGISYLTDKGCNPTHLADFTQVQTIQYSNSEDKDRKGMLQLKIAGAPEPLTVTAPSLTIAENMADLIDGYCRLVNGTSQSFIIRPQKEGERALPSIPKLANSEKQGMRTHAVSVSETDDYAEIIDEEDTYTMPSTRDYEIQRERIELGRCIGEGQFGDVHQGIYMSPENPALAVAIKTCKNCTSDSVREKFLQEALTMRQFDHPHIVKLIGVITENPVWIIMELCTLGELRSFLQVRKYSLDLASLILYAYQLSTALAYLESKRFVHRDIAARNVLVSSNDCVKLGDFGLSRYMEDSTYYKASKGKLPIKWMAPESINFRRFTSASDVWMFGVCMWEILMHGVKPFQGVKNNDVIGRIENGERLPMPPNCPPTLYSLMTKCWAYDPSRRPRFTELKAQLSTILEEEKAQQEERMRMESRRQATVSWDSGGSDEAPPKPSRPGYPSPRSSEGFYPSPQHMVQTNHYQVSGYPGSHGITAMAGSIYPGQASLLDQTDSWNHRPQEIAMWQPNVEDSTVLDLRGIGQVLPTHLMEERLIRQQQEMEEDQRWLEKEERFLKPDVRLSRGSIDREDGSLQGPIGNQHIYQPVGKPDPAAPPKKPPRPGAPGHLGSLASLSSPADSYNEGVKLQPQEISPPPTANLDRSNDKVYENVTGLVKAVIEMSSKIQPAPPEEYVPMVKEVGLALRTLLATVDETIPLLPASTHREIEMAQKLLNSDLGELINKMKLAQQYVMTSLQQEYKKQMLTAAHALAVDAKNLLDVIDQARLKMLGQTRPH
The test system of experiment [12] is Fibrinogen (Alexa647-labelled). As to the kind of experiment: Alexa647-fibrinogen binding to printed small molecules – biochemical, small-molecule microarray, 635/667 nm fluorescence, artefact control for SMM control-protein annotation, profiling panel (AID 1131).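 Further: z-score merges 667 nm fluorescence with per-spot signal-to-noise over triplicate slides.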 The following applies: fibrinogen-A647 binding fluorescence, higher = more signal.
For experiment [13], the target named is Follistatin (Homo sapiens) (UniProt P19883). The experiment in a line: FST protein binding to printed compounds – biochemical, small-molecule microarray, 635/667 nm fluorescence, primary screen (AID 1132). As to conditions: 635 nm fluorescence, higher = more signal.
Follistatin (Homo sapiens), sequence (P19883 whole entry, looked up): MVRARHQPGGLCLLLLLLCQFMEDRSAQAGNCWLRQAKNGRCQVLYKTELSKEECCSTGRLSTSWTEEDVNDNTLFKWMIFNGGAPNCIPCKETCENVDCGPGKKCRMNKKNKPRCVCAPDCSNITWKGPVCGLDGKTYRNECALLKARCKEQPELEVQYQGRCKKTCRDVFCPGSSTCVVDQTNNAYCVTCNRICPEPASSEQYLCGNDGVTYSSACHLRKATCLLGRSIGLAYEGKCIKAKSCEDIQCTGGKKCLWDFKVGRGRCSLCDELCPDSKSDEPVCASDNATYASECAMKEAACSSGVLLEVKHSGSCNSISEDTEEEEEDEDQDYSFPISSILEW
For experiment [14], the target named is Fibroblast growth factor 2 (Homo sapiens) (UniProt P09038). The experiment in a line: basic fibroblast growth factor binding to printed compounds – biochemical, small-molecule microarray, 635/667 nm fluorescence, primary screen (AID 1133). The following applies: FGF2, fluorescence 635/667, higher = more signal.
Fibroblast growth factor 2 (Homo sapiens), sequence (P09038 whole entry, looked up): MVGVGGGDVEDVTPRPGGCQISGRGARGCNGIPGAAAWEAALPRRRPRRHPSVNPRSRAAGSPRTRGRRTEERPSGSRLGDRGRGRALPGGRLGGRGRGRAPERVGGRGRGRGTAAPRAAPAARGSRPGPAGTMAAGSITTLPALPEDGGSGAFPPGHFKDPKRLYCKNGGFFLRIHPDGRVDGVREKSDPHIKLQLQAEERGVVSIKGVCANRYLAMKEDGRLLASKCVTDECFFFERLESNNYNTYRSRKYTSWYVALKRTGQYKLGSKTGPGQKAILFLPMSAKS
The nature of experiment [15]: JC-1 mitochondrial potential readout, lung cancer cells – cell-based, A549, JC-1 fluorescence, basal, 24 h, 100 nL, profiling panel (AID 1138).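 Further: A549 lung adenocarcinoma cells under basal conditions with no added stimulus; test concentration not given here.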 The following applies: higher = more signal.
The next experiment deals with Lefty1. As to the kind of experiment: Lefty1 protein binding to printed compounds – biochemical, small-molecule microarray, 635/667 nm fluorescence, primary screen (AID 1139). The following applies: fluorescence 635/667, higher = more signal.
For experiment [16], the system named is wheat germ agglutinin (Triticum aestivum), Alexa647-labelled. The experiment in a line: Alexa647-WGA lectin binding to printed small molecules – biochemical, small-molecule microarray, 635/667 nm fluorescence, artefact control for SMM control-protein annotation, profiling panel (AID 1140).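 Further: score merges 667 nm feature emission with signal to noise over triplicate slides.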 As to conditions: WGA-A647 binding, 635 nm fluorescence, higher = more signal.

In experiment [17] the target is Luciferin 4-monooxygenase (Photinus pyralis) (UniProt P08659). The experiment in a line: inhibition of purified Photinus pyralis luciferase – biochemical, luminescence, purified enzyme, 2006 set, primary screen (AID 1141).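 Further: cell-free assay with purified firefly luciferase at 100 ng per well in PBS; test concentration not given here.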 As to conditions: purified firefly luciferase, SteadyGlo luminescence, 30 min; higher = more signal, called active from +8 up or from −8 down.
Luciferin 4-monooxygenase (Photinus pyralis), sequence (P08659 whole entry, looked up): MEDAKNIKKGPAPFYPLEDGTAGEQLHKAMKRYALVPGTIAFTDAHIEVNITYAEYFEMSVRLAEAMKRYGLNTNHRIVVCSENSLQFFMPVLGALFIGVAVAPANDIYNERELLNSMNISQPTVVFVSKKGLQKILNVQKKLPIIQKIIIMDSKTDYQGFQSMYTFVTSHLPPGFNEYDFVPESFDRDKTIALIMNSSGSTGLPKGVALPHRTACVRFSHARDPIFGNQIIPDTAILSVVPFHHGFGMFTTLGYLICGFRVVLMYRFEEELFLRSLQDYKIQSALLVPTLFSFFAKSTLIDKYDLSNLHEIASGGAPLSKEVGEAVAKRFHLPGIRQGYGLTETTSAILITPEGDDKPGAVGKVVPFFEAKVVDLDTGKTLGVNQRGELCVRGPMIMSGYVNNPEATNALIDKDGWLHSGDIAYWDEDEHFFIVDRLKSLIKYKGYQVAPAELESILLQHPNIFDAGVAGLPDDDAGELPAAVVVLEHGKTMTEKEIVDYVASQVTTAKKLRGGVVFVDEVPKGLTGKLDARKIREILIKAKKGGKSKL

Active and inactive are the calls of the source.

As to `COCCCNC(=O)[C@@]1(Cc2ccccc2)N=C(c2ccc(OCCCO)cc2)O[C@H]1c1ccccc1N=[N+]=[N-]`, the composite z-score in the experiment with Albumin (Bos taurus) worked out at 0.765; in experiment [2], 0.385; in experiment [3], 0.0538; in experiment [4], 0.405; in experiment [5], 0.877; in experiment [6], 0.516. In addition, the composite z-score is 0.846 in the experiment with Sam68 (KHDRBS1); -0.297 in experiment [7]; 0.0647 in experiment [8]; 0.644 in experiment [9]; 1.16 in [10]; 0.635 in experiment [11]. In addition, the composite z-score was 0.881 in experiment [12]; 1.48 in experiment [13]; 1.58 in experiment [14]; 0.269 with Lefty1; 1.15 in [16]. Also, the composite Z-score in experiment [1] is -0.597 (inactive). Also, the z-score in experiment [15] is 2.03; in experiment [17], -4.34 (inactive).
As for `C=CC[C@]1(C(=O)N2CCCCC2)COC(c2ccc(OCCCO)cc2)=N1`, the composite z-score in the experiment with Albumin (Bos taurus) was 0.837; in experiment [2], -0.152; in [3], -0.173; in experiment [4] it was 0.818; in experiment [5], 2.22; in experiment [6] it was 0.523. Also, the composite z-score in the experiment with Sam68 (KHDRBS1) was -0.48; in experiment [7], -0.802; in [8], -1.46; in experiment [9], -1.2; in [10], 0.633; in experiment [11], -0.0161. Further, the composite z-score in experiment [12] is -0.236; in experiment [13], -0.465; in experiment [14], -0.453; in the experiment with Lefty1 it was -0.45; in [16], -1.3. Moreover, in [1], the composite Z-score was -0.216 (inactive). The z-score in experiment [15] was 2.27; in [17], -2.65 (inactive).
As to `COc1ccc([Si](C)(C)[C@H]2[C@H](CC(=O)N3Cc4ccccc4C[C@H]3CO)O[C@@]3(C(=O)N(Cc4cccc(N5C(=O)COc6ccccc65)c4)c4ccccc43)[C@@H]2C)cc1`, the composite z-score is -0.534 with Albumin (Bos taurus); 0.0297 in experiment [2]; -0.102 in experiment [3]; 0.635 in experiment [4]; 1.97 in [5]; -0.245 in experiment [6]. The composite z-score in the experiment with Sam68 (KHDRBS1) was 1.02; in experiment [7] it was 1.38; in experiment [8], 1.16; in experiment [9], 1.57; in [10], 0.671; in experiment [11] it was 0.81. Moreover, the composite z-score was found to be 0.585 in [12]; 1.17 in experiment [13]; 1.6 in experiment [14]; 1.44 in the experiment on Lefty1; 0.862 in [16]. In addition, the composite Z-score in [1] was 0.373 (inactive). Further, the values for the z-score in experiment [15] and in experiment [17] were 0.388 and -0.961 (inactive), respectively.
As for `COc1ccc(C#Cc2ccc3c(c2)[C@]2(C(=O)N3)[C@H](c3ccc(O)cc3)N3[C@H](c4ccccc4)[C@H](c4ccccc4)OC(=O)[C@H]3[C@@H]2C(=O)N2CCN(c3ncccn3)CC2)cc1`, the composite z-score is 0.888 in the experiment with Albumin (Bos taurus); 0.116 in experiment [2]; 0.0557 in [3]; 0.462 in experiment [4]; 0.868 in experiment [5]; 0.97 in experiment [6]. Also, the composite z-score in the experiment on Sam68 (KHDRBS1) is 1.31; in experiment [7], -0.176; in experiment [8], 1.08; in [9] it was 1.2; in [10] it was 0.885; in experiment [11], 1.71. The composite z-score in [12] is 0.763; in experiment [13] it was 0.722; in [14], 0.143; in the experiment with Lefty1, -0.151; in experiment [16], 0.929. The composite Z-score in [1] was 4.41 (inactive). The z-score is -0.308 in experiment [15] and -1.27 (inactive) in experiment [17].
In the case of `C=CCC1(CC=C)C[C@H]2CO[C@H](c3ccc(OC)cc3)N2C1=O`, the composite z-score with Albumin (Bos taurus) was -1.14; in [2], -0.154; in experiment [3], -0.155; in experiment [4], 0.448; in experiment [5], -0.348; in experiment [6] it was 0.157. The composite z-score is -0.082 in the experiment on Sam68 (KHDRBS1); 1.3 in experiment [7]; 0.0736 in experiment [8]; 0.413 in experiment [9]; -0.154 in experiment [10]; -0.256 in experiment [11]. Besides, the composite z-score was -0.78 in [12]; 1.23 in experiment [13]; 0.15 in experiment [14]; 0.458 in the experiment on Lefty1; 1.28 in [16]. In addition, the composite Z-score in experiment [1] was -0.258 (inactive). The z-score was 1.31 in [15] and -1.13 (inactive) in experiment [17].
